# BAZ2B inh: inhibitors of human BAZ2B bromodomain. AlphaScreen BAZ2B-H3K14Ac peptide displacement. Potency, µM (titrated, usually from 114 µM), for inactives: at the highest dose activity change, negative = inhibition, hits mostly inhibitors. Q9UIF8. 360,000 tested, 4.4% active; further: on the % scale 0 is the no-effect control and ±100 the full control effect; nearly all actives have a fitted effect of over 60% in size
#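 Complex of BAZ2B and biotin-H3K14Ac (50 nM apiece) forms over 30 min at RT, then faces library compounds up to 110 uM for another 30 min; AlphaScreen beads added, 20 min dark incubation, luminescence read.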
# JMJD2A Tudor inh: JMJD2A Tudor domain (human) inhibition. O75164. AlphaScreen JMJD2A-Tudor / H3K4me3 peptide binding. Potency, µM (doses to about 114 µM), for inactives: at the highest dose activity change, negative = inhibition, usual class: inhibitors. 390,000 tested, 4.4% active; further: on the % scale 0 is the no-effect control and ±100 the full control effect; nearly all actives have a fitted effect of over 50% in size
# VDR inhibitor: vitamin D3 receptor (human) inhibition; P11473; Potency, µM, for inactives: max response, negative = inhibition, usual class: inhibitors; AID 504847; VDR-SRC2-3 peptide fluorescence polarization, 2 h; 400,000 tested, 0.93% active; further: on the % scale 0 is the no-effect control and ±100 the full control effect
#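 After 23 nl compound addition and a short centrifugation, plates sat for 2 hours at ambient temperature; polarization of fluorescence then indicated loss of VDR binding to peptide SRC2-3.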
# HP1b binding inh: inhibitors of HP1-beta chromodomain binding to methylated histone tails; P83916; AlphaScreen HP1-beta / biotin-H3K9me3 peptide binding; Potency, µM (doses to about 114 µM), for the others: top-dose activity change, negative = inhibition, actives largely listed as inhibitors; 390,000 tested, 0.56% active; further: nearly all actives have a fitted effect of over 70% in size
# Target sequence (P83916 whole entry, looked up): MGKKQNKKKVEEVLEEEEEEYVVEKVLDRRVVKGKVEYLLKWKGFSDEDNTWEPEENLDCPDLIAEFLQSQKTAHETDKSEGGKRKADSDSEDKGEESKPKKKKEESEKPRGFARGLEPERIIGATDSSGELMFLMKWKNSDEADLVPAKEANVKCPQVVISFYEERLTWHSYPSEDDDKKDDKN
#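 HP1-beta protein (50 nM final) preincubated 30 min at room temperature with biotinylated H3(1-18)K9me3 peptide (50 nM) in PBS pH 7.4, 0.01% Tween-20, then compound added for 30 min. AlphaScreen streptavidin donor/nickel chelate acceptor beads (10 ug/mL final), 30 min dark, luminescence read.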
# PLK1 PBD inh: blocks phosphopeptide binding to human PLK1 polo-box domain | Plk1 PBD binding of FITC phosphopeptide, fluorescence polarization | AID 720504 | P53350 | 360,000 tested, 2.8% active | Potency, µM, inactives show max response, negative = inhibition, most hits filed as inhibitors; further: series mostly up to about 57 µM; on the % scale 0 is the no-effect control and ±100 the full control effect; nearly all actives have a fitted effect of over 65% in size
# Target sequence (P53350 whole entry, looked up, the tested form may be a part): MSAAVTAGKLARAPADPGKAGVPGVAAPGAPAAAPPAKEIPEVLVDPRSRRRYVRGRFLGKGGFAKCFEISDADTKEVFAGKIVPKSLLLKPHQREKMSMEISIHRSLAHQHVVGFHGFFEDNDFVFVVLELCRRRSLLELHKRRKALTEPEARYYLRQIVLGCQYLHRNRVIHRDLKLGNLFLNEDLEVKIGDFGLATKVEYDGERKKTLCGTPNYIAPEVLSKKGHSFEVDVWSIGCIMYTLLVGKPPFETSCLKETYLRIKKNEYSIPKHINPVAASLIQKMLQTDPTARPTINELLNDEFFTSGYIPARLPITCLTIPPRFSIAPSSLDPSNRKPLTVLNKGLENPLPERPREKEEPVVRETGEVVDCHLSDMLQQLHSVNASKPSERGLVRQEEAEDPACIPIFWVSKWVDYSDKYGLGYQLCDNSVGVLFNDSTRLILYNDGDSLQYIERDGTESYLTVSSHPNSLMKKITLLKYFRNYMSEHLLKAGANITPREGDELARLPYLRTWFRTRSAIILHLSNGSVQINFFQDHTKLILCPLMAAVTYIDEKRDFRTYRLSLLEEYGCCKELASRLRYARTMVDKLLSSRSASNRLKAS
# L3MBTL1 block: blocks human L3MBTL1; Q9Y468; AlphaScreen L3MBTL1–H3K9me1 peptide binding; Potency, µM (doses to about 57.1 µM), for the others: top-dose activity, negative = inhibition, usual class: inhibitors; 230,000 tested, 0.66% active; AID 485360; further: on the % scale 0 is the no-effect control and ±100 the full control effect; nearly all actives have a fitted effect of over 60% in size
#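 Displacement of a biotinylated histone H3(1-15) peptide monomethylated at Lys9 (75 nM) from L3MBTL1 (50 nM) was measured by AlphaScreen after a 30 min room-temperature compound incubation; cefsulodin titration served as intraplate control.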
# An asterisk follows results filed as active; ? = inconclusive; . = no result shown; ! = a repeat was not active; [ ] = dose if it differs, or a comment. Sampled rows, rich in hits. Any-hit rate of the full collection: about 6.9%. The call rests on the fitted dose curve; in most records, active means well fitted curve in the direction sought with a large enough effect; inconclusive means small, poorly fitted or top-dose-only effect, or another doubt; inactive means no such curve, though single readings can be large; an effect the other way counts as inactive or inconclusive. Potency means the concentration at half of the fitted maximal effect.
SMILES,BAZ2B inh,JMJD2A Tudor inh,VDR inhibitor,HP1b binding inh,PLK1 PBD inh,L3MBTL1 block
Cc1cc(C)c(-n2c(C)cc(/C=C3/NC(=O)NC3=O)c2C)c(C)c1,50.1µM*,?,5.6%,?,-5.2%,-20.5%
Cc1cccc(CN2CCCC(C(=O)N3CCc4ccccc4C3)C2)c1 (stereo not drawn),50.1µM*,1.1%,4.2%,25.9%,-1.9%,.
O=C(COc1ccc([N+](=O)[O-])cc1)NNC(=O)c1cccs1,-17.5%,-12.7%,-6.7%,21.7%,-9.5%,1.9%
CCOC(=O)N1CCN(Cc2ccccn2)CC1,?,0.794µM*,-1.6%,18.0%,-8.3%,.
COc1ccc(C2Nc3ccccc3C(=O)N2C2CCCC2)cc1COc1ccc(NC(C)=O)cc1 (stereo not drawn),.,50.1µM*,.,.,.,.
NC(=O)N1c2ccccc2CC(=O)c2ccccc21,0.3%,-7.9%,50.1µM*!,13.5%,-18.5%,-5.4%
COc1ccc2cc(-c3[nH]ncc3CN3CCCC3c3nonc3C)ccc2c1 (stereo not drawn),?,79.4µM*,-11.7%,12.8%,-18.6%,-14.7%
CC1CCN(S(=O)(=O)c2ccc3nc(NCc4ccc(N(C)C)cc4)ccc3c2)CC1,35.5µM*,14.1µM*,-2.0%,?,.,.
COc1ccc(N=C2C(=O)N3CCCc4cccc2c43)cc1,?,-26.1%,-4.8%,-0.4%,-3.9%,-7.9%
COc1ccc(NC(=O)COC(=O)CNS(=O)(=O)c2ccc(F)c(F)c2F)cc1OC,4.4%,-12.2%,5.7%,12.1%[57 µM],-1.0%,-0.7%
COc1ccc(OC)c(Nc2nc(-c3sc(N)nc3C)cs2)c1,44.7µM*,50.1µM*,8.8%,?,?,-28.7%
O=C(CSc1nc2ccccc2n1Cc1c(F)cccc1Cl)N1CCN(c2ccc(F)cc2)CC1,-1.3%,-6.5%,-8.3%,21.5%,.,.
Cc1cccc(CN2CCCC(C(=O)c3ccc4c5c(cccc35)CC4)C2)n1 (stereo not drawn),?,?,0.0%,10.2%,-2.8%,?
Cc1[nH]c(C)c(S(=O)(=O)NCCc2ccc(S(N)(=O)=O)cc2)c1C(=O)N1CCCC1,-13.4%,?,-20.8%,28.0%,26.7µM*,.
COC(=O)c1ccc2c(=O)n(CCN3CCOCC3)c(=S)[nH]c2c1,-0.8%,56.2µM*,-8.7%,18.0%,-7.1%,6.1%[11.4 µM]
CCCCCC(O)C=CC1C(O)CC(O)C1CC=CCCCC(=O)O (stereo not drawn),.,.,.,.,1.1%,.
COc1ccc(NCc2nc3ccccc3n2CCOc2ccccc2)cc1,17.8µM*,39.8µM*,-23.0%,-67.2%,-14.1%,?
Cc1cccc(N2CCN(Cc3nc(-c4cccc(Oc5ccccc5)c4)oc3C)CC2)n1,?,44.7µM*,-2.4%,?,1.6%,?
Cc1ccc(NC(=O)CSc2nnc3c(n2)[nH]c2ccccc23)cc1,-1.1%,-8.3%,3.8%,19.2%,-0.8%,.
COc1ccc(N2CCN(CCCNC(=O)C(=O)c3c[nH]c4ccccc34)CC2)cc1,14.1µM*,28.2µM*,-6.9%,50.1µM*,-5.8%,.
COc1cccc(CNC(=O)c2c3c(nc4ccccc24)C(=O)N(C2CCCCC2)C3)c1,-18.0%,-19.7%,11.1%,30.7%,.,.
O=C(O)c1cccnc1SC1CC(=O)N(CCc2ccccc2)C1=O (stereo not drawn),?,-19.2%,-0.1%,27.6%,-7.8%,.
CCOC(=O)C(=NC1CCS(=O)(=O)C1)NNc1cc(Cl)ccc1Cl (stereo not drawn),?,?,?,?,2.9%,.
COc1cc(OC)c(OC)cc1CN1CCN(Cc2ccc(SC)cc2)CC1,39.8µM*,20µM*,-2.7%,?,-9.5%,-5.9%
ClCC1NCC(c2ccccc2Cl)c2c1[nH]c1ccccc21 (stereo not drawn),44.7µM*,?,-0.8%,10.4%,11.3%,.
SMILES,BAZ2B inh,JMJD2A Tudor inh,VDR inhibitor,HP1b binding inh,PLK1 PBD inh,L3MBTL1 block
O=C(c1c[nH]c(C(=O)C(Cl)(Cl)Cl)c1)c1c(F)cccc1F,-23.5%,22.4µM*,?,3.1%,5.32µM*,.
O=C1C(=O)N(Cc2cccnc2)C(c2ccccn2)/C1=C(/O)c1ccccc1 (stereo not drawn),?,?,-3.5%,5.1%,-0.7%,7.7%
Cc1c(NC(=O)Cc2cccs2)cccc1[N+](=O)[O-],50.1µM*,-10.5%[57.1 µM],-15.4%,30.9%,-14.9%,-24.2%
CCOc1ccc(N(CC(=O)Nc2ccccc2CC)S(=O)(=O)c2c(C)[nH]c(=O)[nH]c2=O)cc1,-15.2%,-11.1%,2.5%,20.4%,.,.
COC(=O)c1ccc(C(=O)N2CCCCCC2(C)C(=O)NC(C)C)cc1 (stereo not drawn),.,.,.,.,-1.1%,.
CN(C)CCOc1ccc(-c2c(-c3ccsc3)sc3ccccc23)cc1,.,50.1µM*,-27.9%,-37.2%,-0.9%,-22.9%
CC(=O)Nc1ccc(NC2=C/C(=N/S(=O)(=O)c3cccs3)c3ccccc3C2=O)cc1,3.55µM*,50.1µM*,-11.1%,50.1µM*,-9.7%,?
O=C1c2ccccc2C(=O)N1CCCCNc1ccccc1,.,-30.8%,-17.5%,-16.2%,-0.6%,.
COc1ccc(NC(=O)/C(C#N)=C\c2ccc(Br)o2)cc1,?,56.2µM*,4.4%,-32.6%,-21.7%,.
O=C(NCc1ccc(F)cc1)c1cccc2c1C(=O)c1ccc(N3CCOCC3)cc1S2(=O)=O,-7.5%,79.4µM*,-26.3%,44.3%,?,0.5%
Cc1cccc(CNC(=O)C2CCC(CNS(=O)(=O)c3ccc4c(c3)CCCC(=O)N4)CC2)c1 (stereo not drawn),-0.7%,-17.3%,11.1%,0.8%,.,.
C=CCC(NCc1ccccc1)c1ccc(C)o1 (stereo not drawn),.,-8.4%[11.4 µM],-22.7%,-7.7%,10.6µM*,.
CC(C)c1ccc(NC(=S)N(C)CCc2ccccn2)cc1,-35.2%,-28.4%,-5.0%,2.6%,-6.2%,0.3%[2.29 µM]
O=C(/C=C/c1ccccc1)Nc1nc(-c2cccs2)ns1,-14.5%,-23.5%,12.3%,48.3%,.,.
CC(C)NC(=O)Nc1cccc2c1O[C@H](CN(C)C(=O)NC(C)C)[C@@H](C)CN([C@H](C)CO)C2=O,.,-7.5%,3.2%,60.6%,-11.2%,2.4%
COc1ccc(-c2nc3ccccc3nc2-c2ccc(OC)c(OC)c2)cc1OC,19.4%,40.1%,4.7%,113.8%,-14.6%,7.3%
Cc1ccc(-c2nc3ccccc3c(=O)n2O)cc1,?,35.5µM*,-3.5%,18.3%,4.0%,.
CCCCNC(=O)CCCn1c(=S)[nH]c2cc3c(cc2c1=O)OCO3,8.6%,-14.9%,4.1%,41.0%,-3.2%,-2.1%
CS/C(Nc1cc(Cl)ccc1Cl)=C(/C#N)C(=O)c1ccco1,56.2µM*,?,?,-17.7%,-18.9%,-7.8%
CCOC(=O)C1CCN(c2c(N3CCN(Cc4ccccc4)CC3)c(=O)c2=O)CC1,-2.1%,-9.2%,-8.9%,54.0%,1.8%,.
CC(C)N(C1=CC(=O)OC12CCCCC2)C(C)C,0.6%,5.2%,34.4%,38.5%,3.5%,9.8%
CCC(C)C(=O)Nn1c(C2CC2)nc2cc(OC)c(OC)cc2c1=O (stereo not drawn),-1.3%,-16.1%,-10.8%,4.6%,-0.8%,5.5%
CC1CCN(c2ccc3nnc(CCC(=O)Nc4cccc(F)c4)n3n2)CC1,-14.2%,-35.1%,-23.3%,1.0%,26.7µM*,.
CCOc1ccc(NC(=O)c2cc3ccccc3cc2OC)cc1,-11.4%,7.7%,14.5%,69.5%,-4.3%,8.1%
CNC(=O)C1CCC(Cn2c(=O)c3sccc3n(CC(=O)NCc3cccc(OC)c3)c2=O)CC1 (stereo not drawn),-7.4%,-12.0%,-0.7%,24.0%,.,.
